The source of these data is ChEMBL document CHEMBL2218924, “A broad activity screen in support of a chemogenomic map for kinase signalling research and drug discovery” (Biochem J, 2013).

This experiment has as its target T1, Serine/threonine-protein kinase Sgk3 (Homo sapiens) (UniProt Q96BR1).
T1 sequence (whole entry): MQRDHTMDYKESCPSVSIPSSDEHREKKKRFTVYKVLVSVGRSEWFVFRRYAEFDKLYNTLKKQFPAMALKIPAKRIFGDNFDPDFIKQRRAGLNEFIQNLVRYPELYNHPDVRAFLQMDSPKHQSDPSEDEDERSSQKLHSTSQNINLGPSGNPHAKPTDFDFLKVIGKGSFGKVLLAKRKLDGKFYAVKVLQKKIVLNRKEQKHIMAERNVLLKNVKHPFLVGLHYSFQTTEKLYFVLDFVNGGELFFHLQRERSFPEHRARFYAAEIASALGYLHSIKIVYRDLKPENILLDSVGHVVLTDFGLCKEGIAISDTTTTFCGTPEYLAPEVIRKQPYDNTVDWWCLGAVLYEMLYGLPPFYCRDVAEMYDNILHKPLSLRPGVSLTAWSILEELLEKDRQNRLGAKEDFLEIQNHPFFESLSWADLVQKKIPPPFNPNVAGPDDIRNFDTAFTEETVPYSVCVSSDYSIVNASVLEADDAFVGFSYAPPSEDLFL
The note with it: at 1 µM.
Turning to `O=c1cc(-c2cccc3c2Sc2ccccc2S3)oc(N2CCOCC2)c1`, the residual activity turned out to be 101%.
As to `Nc1n[nH]c2nnc(-c3c(-c4ccccc4)nn4ccccc34)cc12`, the residual activity stood at 106%.
For `CO[C@H]1[C@@H](OC)C[C@H](C)[C@@H](OC)C2=CC(=O)C=C(NC(=O)/C(C)=C/C=C/[C@H](OC)[C@@H](OC(N)=O)/C(C)=C/[C@@H]1C)C2=O`, the residual activity was 95%.
As to `NC(=O)c1ccc2[nH]c(-c3ccc(Oc4ccc(Cl)cc4)cc3)nc2c1`, the residual activity was 107%.
On to `CCC(=O)Nc1ccc2ncnc(Nc3cccc(Br)c3)c2c1`, for which the residual activity is 105%.
`Cc1cc2ncc(-c3ccccc3)nc2cc1C`: the residual activity was 108%.
For the compound `Oc1n[nH]c2nnc(-c3c(-c4ccccc4)nn4ccccc34)cc12`, the residual activity was found to be 92%.
For the compound `CCOc1cc2ncnc(Nc3cccc(Br)c3)c2cc1OCC`, the residual activity stood at 108%.
As for `Ic1cccc(CSc2nnc(-c3ccncc3)o2)c1`, the residual activity was determined as 91%.
For `O=C1NC(=O)/C(=C\c2ccc3nccnc3c2)S1` the value was 114%; for `c1ccc2c(-c3ccncc3)c[nH]c2c1`, 101%; for `COc1ccc(C(=O)Nc2sc3c(c2C(N)=O)CCCC3)cc1OC`, 74%.
Regarding `COc1ccc(CNc2nc(N(CCO)CCO)nc3c2ncn3C(C)C)cc1`, the residual activity worked out at 114%.
Take `CCN(CC)CCNC(=O)c1c(C)[nH]c(/C=C2\C(=O)Nc3ccc(Cl)cc32)c1C`: the residual activity is 115%.
Regarding `COc1ccc(OC)c2c(=S)c3ccccc3[nH]c12`, the residual activity is 112%.
`CC(C)(C)n1nc(Cc2cccc3ccccc23)c2c(N)ncnc21`: the residual activity is 106%.
To `CN(C)CCCn1cc(C2=C(c3c[nH]c4ccccc34)C(=O)NC2=O)c2ccccc21` belongs 101%; to `CCN(CC)CCCCN1c2ccccc2Oc2ccc(Cl)cc21`, 107%; to `CCCC(=O)Oc1ccc2[nH]c(C(=O)c3cc4ccccc4[nH]3)cc2c1`, 94%.
For `Cn1cc(/C=C2\C(=O)Nc3ccc(S(N)(=O)=O)cc32)c2ccccc21` the value was 112%; for `Cc1ccc(S(=O)(=O)/C=C/C#N)cc1`, 103%.
In the case of `O=C1NC(=O)c2cc(Nc3ccc(F)cc3)c(Nc3ccc(F)cc3)cc21`, the residual activity stood at 96%.
In the case of `Oc1ccc(Nc2nc(-c3ccc(Cl)cc3)cs2)cc1`, the residual activity was determined as 112%.
Take `CC#CC(=O)Nc1cc2c(Nc3ccc(F)c(Cl)c3)ncnc2cn1`: the residual activity stood at 102%.
To `Nc1nc(Nc2ccc(S(N)(=O)=O)cc2)nn1C(=S)Nc1c(F)cccc1F` belongs 88%; to `COc1cc2ncnc(Nc3ccc(NC(=O)c4ccccc4)cc3)c2cc1OC`, 96%; to `O=c1c2ccccc2[nH]c(=S)n1CCN1CCC(=C(c2ccc(F)cc2)c2ccc(F)cc2)CC1`, 118%.
For `COc1cc2ncnc(N3CCN(C(=O)Nc4ccc(Oc5ccccc5)cc4)CC3)c2cc1OC` the value was 104%.
In the case of `CO[C@H]1C[C@@H]2CC[C@@H](C)[C@@](O)(O2)C(=O)C(=O)N2CCCC[C@H]2C(=O)O[C@H]([C@H](C)C[C@@H]2CC[C@@H](O)[C@H](OC)C2)CC(=O)[C@H](C)/C=C(\C)[C@@H](O)[C@@H](OC)C(=O)[C@H](C)C[C@H](C)/C=C/C=C/C=C/1C`, the residual activity stood at 112%.
To `Cn1cnc2cc3c(Nc4cccc(Br)c4)ncnc3cc21` belongs 107%; to `CN(C)c1ccc(/C=C2\C(=O)Nc3ccccc32)cc1`, 106%.
For `COc1cc2nccc(Oc3ccc(NC(=S)NC(=O)c4ccccc4C)cc3)c2cc1OC`, the residual activity was found to be 97%.
